Test results published in PubChem BioAssay (NCI).
The panel holds about 83,000 compounds, 20% with a hit somewhere; the sample as a whole holds those more often.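 Growth was measured after 48 h exposure to one concentration of compound in 96-well plates. Values under 10 count as active.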 Calls of active or inactive are those of the source.

Legend:
Test in all cases: NCI-60 one-dose screen, 48 h (100 = growth as untreated, 0 = no growth, -100 = all killed)
Details in all cases: 10 µM unless noted
EKVX NSCLC = test system: EKVX NSCLC
SN12C renal = test system: SN12C renal
UO-31 renal = test system: UO-31 renal
TK-10 renal = test system: TK-10 renal
ACHN renal = test system: ACHN renal
CAKI-1 renal = test system: CAKI-1 renal
A498 renal = test system: A498 renal
CCRF-CEM leukemia = test system: CCRF-CEM leukemia
MOLT-4 leukemia = test system: MOLT-4 leukemia
SR leukemia = test system: SR leukemia
RPMI-8226 leukemia = test system: RPMI-8226 leukemia
OVCAR-8 ovarian = test system: OVCAR-8 ovarian
OVCAR-5 ovarian = test system: OVCAR-5 ovarian
OVCAR-4 ovarian = test system: OVCAR-4 ovarian
SK-OV-3 ovarian = test system: SK-OV-3 ovarian
IGROV1 ovarian = test system: IGROV1 ovarian
OVCAR-3 ovarian = test system: OVCAR-3 ovarian
HS 578T breast = test system: HS 578T breast
NCI/ADR-RES ovarian = test system: NCI/ADR-RES ovarian
T-47D breast = test system: T-47D breast

Measured: growth

Cc1cc(C)n(C(=O)c2nn(-c3ccc(Cl)cc3)cc2O)n1
inactive: EKVX NSCLC 66.8% | SN12C renal 25.6% | UO-31 renal 13.7% | TK-10 renal 35.7% | ACHN renal 33.4% | CAKI-1 renal 77.6% | A498 renal 56.2% | CCRF-CEM leukemia 13% | OVCAR-8 ovarian 26.3% | OVCAR-5 ovarian 64.1% | OVCAR-4 ovarian 67.7% | SK-OV-3 ovarian 87.5% | IGROV1 ovarian 25.3% | OVCAR-3 ovarian 50.9% | NCI/ADR-RES ovarian 22.6% | T-47D breast 46.3%
active: MOLT-4 leukemia 9.99% | SR leukemia 3.49% | RPMI-8226 leukemia -0.413% | HS 578T breast 7.1%

Fc1ccc(-c2nnc(-c3c(-c4ccc(F)cc4)nc4ncccn34)o2)cc1
inactive: EKVX NSCLC 108% | SN12C renal 104% | UO-31 renal 77.8% | TK-10 renal 111% | ACHN renal 97.8% | CAKI-1 renal 100% | A498 renal 69.8% | CCRF-CEM leukemia 96.7% | MOLT-4 leukemia 83.4% | SR leukemia 90.8% | RPMI-8226 leukemia 92.5% | OVCAR-8 ovarian 95.7% | OVCAR-5 ovarian 87.3% | OVCAR-4 ovarian 106% | SK-OV-3 ovarian 112% | IGROV1 ovarian 106% | OVCAR-3 ovarian 110% | HS 578T breast 115% | NCI/ADR-RES ovarian 97.3% | T-47D breast 95.4%

Nc1ccc(C2=Nc3cccc4cccc(c34)S2)cc1
active: T-47D breast 8.57%
inactive: EKVX NSCLC 67.3% | SN12C renal 94.2% | UO-31 renal 60.4% | TK-10 renal 88.3% | ACHN renal 81.3% | CAKI-1 renal 75.7% | A498 renal 55.9% | CCRF-CEM leukemia 68.4% | MOLT-4 leukemia 82.2% | SR leukemia 57.5% | RPMI-8226 leukemia 81.8% | OVCAR-8 ovarian 93.6% | OVCAR-5 ovarian 73.2% | OVCAR-4 ovarian 85.3% | SK-OV-3 ovarian 103% | IGROV1 ovarian 67.5% | OVCAR-3 ovarian 87.9% | HS 578T breast 92.2% | NCI/ADR-RES ovarian 107%

CC(C)[C@]12O[C@H]1[C@@H]1O[C@]13[C@]1(O[C@H]1C[C@H]1C4=C(CC[C@@]13C)C(=O)OC4)[C@@H]2OC(=O)CN(C)C
inactive: SN12C renal 29.1% | CCRF-CEM leukemia 12.4% | RPMI-8226 leukemia 14.7% | OVCAR-8 ovarian 14.9% | OVCAR-5 ovarian 26.7% | OVCAR-4 ovarian 21.1% | SK-OV-3 ovarian 52.1% | T-47D breast 27.2%
active: EKVX NSCLC -26.9% | UO-31 renal -5.89% | TK-10 renal 4.34% | ACHN renal 9.59% | CAKI-1 renal -48.5% | A498 renal -36.4% | MOLT-4 leukemia -11.7% | SR leukemia -2.85% | IGROV1 ovarian -17.1% | OVCAR-3 ovarian -1.74% | HS 578T breast -0.647% | NCI/ADR-RES ovarian -5.71%

COc1ncc(-c2ccc3nccc(C#CCN4CCN(S(C)(=O)=O)CC4)c3c2)cc1NS(=O)(=O)c1ccc(F)cc1F
active: EKVX NSCLC 9.26% | SN12C renal 2.52% | UO-31 renal 5.46% | CAKI-1 renal 4.01% | A498 renal -52.9% | CCRF-CEM leukemia -7.81% | MOLT-4 leukemia -21% | SR leukemia 1.58% | RPMI-8226 leukemia -30.1% | OVCAR-8 ovarian 7.2% | OVCAR-4 ovarian 8.24% | SK-OV-3 ovarian -11.1% | IGROV1 ovarian -35.9% | OVCAR-3 ovarian -20.7% | HS 578T breast -13.9% | NCI/ADR-RES ovarian 6.28% | T-47D breast 3.5%
inactive: TK-10 renal 12% | ACHN renal 13.2% | OVCAR-5 ovarian 11.3%

COc1ccc(C2=NN(C(C)=O)C(c3cc(OC)c(OC)c(OC)c3)C2)cc1 (stereo not given)
active: SR leukemia -9.78%
inactive: EKVX NSCLC 95.2% | SN12C renal 109% | UO-31 renal 80% | TK-10 renal 152% | ACHN renal 104% | CAKI-1 renal 100% | A498 renal 96.5% | CCRF-CEM leukemia 75.5% | MOLT-4 leukemia 118% | RPMI-8226 leukemia 93.9% | OVCAR-8 ovarian 108% | OVCAR-5 ovarian 111% | OVCAR-4 ovarian 112% | SK-OV-3 ovarian 108% | IGROV1 ovarian 92.8% | OVCAR-3 ovarian 88.6% | HS 578T breast 244% | NCI/ADR-RES ovarian 83% | T-47D breast 92.1%

COc1cc2c(cc1OC)C1CCN3C(=O)CCC3N1CC2 (stereo not given)
inactive: EKVX NSCLC 114% | SN12C renal 109% | UO-31 renal 99.7% | TK-10 renal 104% | ACHN renal 102% | CAKI-1 renal 115% | A498 renal 104% | CCRF-CEM leukemia 102% | MOLT-4 leukemia 97.3% | SR leukemia 95.8% | RPMI-8226 leukemia 102% | OVCAR-8 ovarian 113% | OVCAR-5 ovarian 109% | OVCAR-4 ovarian 116% | SK-OV-3 ovarian 112% | IGROV1 ovarian 125% | OVCAR-3 ovarian 113% | HS 578T breast 97.9% | NCI/ADR-RES ovarian 99.6% | T-47D breast 105%

Cc1nnc(Nc2ccc(NC(=O)Nc3ccc(Cl)cc3)cc2)c2ccccc12
inactive: EKVX NSCLC 44.2% | SN12C renal 60.1% | UO-31 renal 51.2% | TK-10 renal 51.7% | ACHN renal 58.8% | CAKI-1 renal 33.9% | A498 renal 35.4% | CCRF-CEM leukemia 11% | OVCAR-8 ovarian 31.4% | OVCAR-5 ovarian 72.8% | OVCAR-4 ovarian 42.6% | SK-OV-3 ovarian 66.4% | IGROV1 ovarian 62% | OVCAR-3 ovarian 44.4% | NCI/ADR-RES ovarian 45.1%
active: MOLT-4 leukemia 9.76% | SR leukemia -3.51% | RPMI-8226 leukemia -11.9% | HS 578T breast 3.43% | T-47D breast 8.43%

CN(C)c1ccc2[nH]c3c(C(N)=O)cc(=O)c(=O)c=3oc2c1
active: MOLT-4 leukemia 9.08% | RPMI-8226 leukemia 5% | OVCAR-3 ovarian -9.97%
inactive: EKVX NSCLC 100% | SN12C renal 54.5% | UO-31 renal 56.3% | TK-10 renal 111% | ACHN renal 29.7% | CAKI-1 renal 83.2% | A498 renal 87.7% | CCRF-CEM leukemia 11.9% | SR leukemia 31% | OVCAR-8 ovarian 25.4% | OVCAR-5 ovarian 89% | OVCAR-4 ovarian 49.1% | SK-OV-3 ovarian 82% | IGROV1 ovarian 32.5% | HS 578T breast 20.4% | NCI/ADR-RES ovarian 58.1% | T-47D breast 18.1%

Cc1cc(C(C)(C)c2cc(C)c(O)c(CN(C)C)c2)cc(CN(C)C)c1O
inactive: EKVX NSCLC 92.3% | SN12C renal 96.3% | UO-31 renal 59.4% | TK-10 renal 94.2% | ACHN renal 86.2% | CAKI-1 renal 79.6% | A498 renal 69.5% | CCRF-CEM leukemia 100% | MOLT-4 leukemia 87.4% | SR leukemia 74.8% | RPMI-8226 leukemia 84.1% | OVCAR-8 ovarian 89.4% | OVCAR-5 ovarian 102% | OVCAR-4 ovarian 99.1% | SK-OV-3 ovarian 104% | IGROV1 ovarian 78.9% | OVCAR-3 ovarian 85.7% | HS 578T breast 76.1% | NCI/ADR-RES ovarian 95.7% | T-47D breast 107%

COc1cc(OC)c2sc(-c3ccc(-n4cncc4-c4ccc(N)cc4)cc3)nc2c1
inactive: EKVX NSCLC 70.3% | SN12C renal 76.1% | UO-31 renal 49.2% | TK-10 renal 70% | ACHN renal 79.7% | CAKI-1 renal 76.4% | CCRF-CEM leukemia 60.5% | MOLT-4 leukemia 46.9% | SR leukemia 68.3% | RPMI-8226 leukemia 64% | OVCAR-8 ovarian 77.4% | OVCAR-5 ovarian 100% | OVCAR-4 ovarian 63.1% | SK-OV-3 ovarian 120% | IGROV1 ovarian 104% | OVCAR-3 ovarian 77.6% | HS 578T breast 103% | NCI/ADR-RES ovarian 68.9% | T-47D breast 60.6%
active: A498 renal -3.9%

O=C1NCC(Nc2ccc(Br)cc2Cl)C(=O)N1 (stereo not given)
inactive: EKVX NSCLC 90.7% | SN12C renal 102% | UO-31 renal 67.7% | TK-10 renal 110% | ACHN renal 96.2% | CAKI-1 renal 91.8% | A498 renal 117% | CCRF-CEM leukemia 116% | MOLT-4 leukemia 109% | SR leukemia 101% | RPMI-8226 leukemia 110% | OVCAR-8 ovarian 130% | OVCAR-5 ovarian 100% | OVCAR-4 ovarian 111% | SK-OV-3 ovarian 105% | IGROV1 ovarian 108% | OVCAR-3 ovarian 114% | HS 578T breast 105% | NCI/ADR-RES ovarian 107% | T-47D breast 99.6%

CCCc1cc(=O)n2c(C(=O)Nc3ccccc3OC)c(C(=O)Nc3ccc(F)cc3)sc2n1
active: CAKI-1 renal 5.5% [30 µM] | SR leukemia 9.34% [30 µM] | IGROV1 ovarian -12.6% [30 µM] | HS 578T breast 9.91% [30 µM]
inactive: EKVX NSCLC 52.8% [30 µM] | SN12C renal 58.1% [30 µM] | UO-31 renal 19.7% [30 µM] | TK-10 renal 37.7% [30 µM] | ACHN renal 20.3% [30 µM] | A498 renal 90% [30 µM] | CCRF-CEM leukemia 58.4% [30 µM] | MOLT-4 leukemia 65.8% [30 µM] | RPMI-8226 leukemia 30.5% [30 µM] | OVCAR-8 ovarian 18.5% [30 µM] | OVCAR-5 ovarian 57.8% [30 µM] | OVCAR-4 ovarian 36.2% [30 µM] | SK-OV-3 ovarian 29.9% [30 µM] | OVCAR-3 ovarian 51.3% [30 µM] | NCI/ADR-RES ovarian 24.8% [30 µM] | T-47D breast 85.4% [30 µM]

O=[N+]([O-])c1ccc(N/N=C/c2c(O)ccc3ccccc23)nc1
active: UO-31 renal 9.52% | CAKI-1 renal 6.36% | CCRF-CEM leukemia 2.5%
inactive: EKVX NSCLC 32.3% | SN12C renal 49.4% | TK-10 renal 47.3% | ACHN renal 15% | A498 renal 111% | MOLT-4 leukemia 10.5% | SR leukemia 14.1% | RPMI-8226 leukemia 31% | OVCAR-8 ovarian 34.9% | OVCAR-5 ovarian 77.5% | OVCAR-4 ovarian 21.2% | SK-OV-3 ovarian 50.9% | IGROV1 ovarian 18.5% | OVCAR-3 ovarian 20.3% | HS 578T breast 117% | NCI/ADR-RES ovarian 27.3% | T-47D breast 47.4%

CCc1[nH]nc(-c2ccc(OC)cc2)c1-c1ccccc1OCCN(CC)CC
inactive: EKVX NSCLC 94.5% | SN12C renal 96.5% | UO-31 renal 67.3% | TK-10 renal 109% | ACHN renal 98.5% | CAKI-1 renal 89% | A498 renal 80.7% | CCRF-CEM leukemia 84.5% | MOLT-4 leukemia 85.8% | SR leukemia 62.7% | RPMI-8226 leukemia 97.5% | OVCAR-8 ovarian 107% | OVCAR-5 ovarian 92.6% | OVCAR-4 ovarian 91.4% | SK-OV-3 ovarian 91.8% | IGROV1 ovarian 98.6% | OVCAR-3 ovarian 104% | HS 578T breast 99.4% | NCI/ADR-RES ovarian 100% | T-47D breast 97.4%
